Inconclusive results are not listed. Values without a mark were called inactive. Activity calls are given as the source filed them. Calls follow the shape of the dose curve; as a rule, active = well fitted cell-killing curve with a large enough effect; inconclusive = small, poorly fitted or top-dose-only effect, or effect the other way; inactive = no such curve, though single readings can be large or run the other way.
Experiment: Quantitative High-Throughput drug screen in 47 multiple myeloma cell lines against the NCATS MIPE library collection: KHM11_PLB cell viability assay (AID 1918962); also: nearly all actives have a fitted effect of over 35% in size
Conditions: KHM11 myeloma cell viability, CellTiter-Glo ATP luminescence, 48 h; series mostly up to 45.8 µM; viability, % of DMSO control: at the top concentration
Summary of the method: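 CellTiter-Glo luminescence (ATP) after 48 h compound exposure, 37C/5% CO2; 500 cells/well; MIPE 4.0 approved/investigational drugs pinned in; DMSO = 100%, media only = 0% viability.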
Potency is read from the fitted curve at half-maximal effect.

SMILES | Potency | viability, % of DMSO control
O=C(NCCCNc1nc(Nc2cccc(NC(=O)N3CCCC3)c2)ncc1I)c1cccs1 | 1.32 µM (active) | –
CC(C)(C)OC(=O)Nc1ccc(-c2cc(C(=O)NCCCCCCC(=O)NO)no2)cc1 | 5.9 µM (active) | –
C=CCn1c(=O)c2cnc(Nc3ccc(N4CCN(C)CC4)cc3)nc2n1-c1cccc(C(C)(C)O)n1 | 0.833 µM (active) | –
CNC(=O)c1cc(Oc2ccc(NC(=O)Nc3cc(C(C)(C)C)nn3-c3ccc4ncccc4c3)c(F)c2)ccn1 | 2.64 µM (active) | –
O=C(O)C1(Cc2cccc(Nc3nccs3)n2)CCC(Oc2cccc(Cl)c2F)CC1 (configuration not stated) | 0.264 µM (active) | –
COc1cc(C(=O)NS(=O)(=O)c2ccccc2C)ccc1Cc1cn(C)c2ccc(NC(=O)OC3CCCC3)cc12 | 10.5 µM (active) | –
O=C(Nc1cn[nH]c1-c1nc2ccc(CN3CCOCC3)cc2[nH]1)NC1CC1 | 1.48 µM (active) | –
CCOc1ccccc1OCCNC(C)Cc1ccc(OC)c(S(N)(=O)=O)c1 (configuration not stated) | – | 96.5%
COC(=O)Nc1ccc(-c2nc(N3CCOCC3)c3cnn(C4CCN(Cc5cccnc5)CC4)c3n2)cc1 | 0.059 µM (active) | –
Cc1[nH]c2ccccc2c1CCNCc1ccc(C=CC(=O)NO)cc1 | 0.148 µM (active) | –
C[C@@H]1COC(Nc2ccc3ncnc(Nc4ccc(OCc5nccs5)c(Cl)c4)c3c2)=N1 | 16.6 µM (active) | –
COC(=O)[C@]12CCC(C)(C)C[C@@H]1[C@@H]1C(=O)C=C3[C@@]4(C)C=C(C#N)C(=O)C(C)(C)[C@@H]4CC[C@@]3(C)[C@]1(C)CC2 | 0.469 µM (active) | –
CCCCCCCCCC(=O)N[C@@H](Cc1c[nH]c2ccccc12)C(=O)N[C@H](CC(N)=O)C(=O)N[C@@H](CC(=O)O)C(=O)N[C@@H]1C(=O)NCC(=O)N[C@@H](CCCN)C(=O)N[C@@H](CC(=O)O)C(=O)N[C@H](C)C(=O)N[C@@H](CC(=O)O)C(=O)NCC(=O)N[C@H](CO)C(=O)N[C@@H]([C@@H](C)CC(=O)O)C(=O)N[C@@H](CC(=O)c2ccccc2N)C(=O)O[C@@H]1C | – | 92.4%
Cc1cc(CN2CCN(c3c(Br)cnc4nc(-c5ccc(N6CCN(C)CC6)cc5)[nH]c34)CC2)no1 | 5.26 µM (active) | –
NC1(Cc2ccc(Cl)cc2)CCN(c2ncnc3[nH]ccc23)CC1 | 2.96 µM (active) | –
CCCCN1CCC(CNC(=O)c2c3n(c4ccccc24)CCCO3)CC1 | 11.8 µM (active) | –
Cc1c(CN2CCN(S(C)(=O)=O)CC2)sc2c(N3CCOCC3)nc(-c3cnc(N)nc3)nc12 | 0.0332 µM (active) | –
CN1CCN(c2ccc3nc(-c4c(N)c5c(F)cccc5[nH]c4=O)[nH]c3c2)CC1 | 2.09 µM (active) | –
COc1cc2c(Oc3ccc4[nH]c(C)cc4c3F)ncnc2cc1OCCCN1CCCC1 | 4.69 µM (active) | –
O=c1[nH]nc(Sc2ncc([N+](=O)[O-])s2)n1-c1ccc2c(c1)OCCO2 | 2.09 µM (active) | –
CC=C1NC(=O)[C@H]2CSSCCC=C[C@H](CC(=O)N[C@H](C(C)C)C(=O)N2)OC(=O)[C@H](C(C)C)NC1=O | 0.0166 µM (active) | –
CCC[C@H](NC(=O)C(C#N)=Cc1cccc(Br)n1)c1ccccc1 | 1.32 µM (active) | –

Source: PubChem BioAssay (NCATS)
